Shown are actives, neighbours in structure and some others; about 1.3% of the full set was active somewhere.
Vif-A3F inh: qHTS for Inhibitors of Vif-A3F Interactions: qHTS; hit rate 0.2% among 390,000; HeLa A3F-eYFP + Vif (tagged APOBEC3F with the HIV-1 protein that degrades it), YFP fluorescence increase; Potency, µM (doses to about 46.1 µM), for inactives: at the highest dose activity, negative = active; note: potency is the fitted concentration of half-maximal effect; % of control where 0% means no effect; nearly all actives have a fitted effect of over 65% in size
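HeLa cells stably expressing A3F-eYFP plus Vif, plated and incubated overnight at 37 deg C, then exposed to compounds overnight at 37 deg C. Blocked degradation read as raised yellow fluorescence (Ex 488/Em 500-530).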
ALOX12 inh: Primary qHTS assay for inhibitors of human arachidonate 12S-lipoxygenase (ALOX12): Round 2 | Polyunsaturated fatty acid lipoxygenase ALOX12 (Homo sapiens), P18054 | AID 1671190, 2021 | Potency, µM (series often up to 108 µM), for the others: at the highest dose activity change, negative = inhibition, most hits filed as inhibitors | hit rate 1.1% among 580,000 | purified 12hLO, xylenol orange hydroperoxide absorbance; note: potency is the fitted concentration of half-maximal effect; % is set by controls: 0 for no effect and ±100 for the full control effect
Target sequence (P18054 whole entry, looked up): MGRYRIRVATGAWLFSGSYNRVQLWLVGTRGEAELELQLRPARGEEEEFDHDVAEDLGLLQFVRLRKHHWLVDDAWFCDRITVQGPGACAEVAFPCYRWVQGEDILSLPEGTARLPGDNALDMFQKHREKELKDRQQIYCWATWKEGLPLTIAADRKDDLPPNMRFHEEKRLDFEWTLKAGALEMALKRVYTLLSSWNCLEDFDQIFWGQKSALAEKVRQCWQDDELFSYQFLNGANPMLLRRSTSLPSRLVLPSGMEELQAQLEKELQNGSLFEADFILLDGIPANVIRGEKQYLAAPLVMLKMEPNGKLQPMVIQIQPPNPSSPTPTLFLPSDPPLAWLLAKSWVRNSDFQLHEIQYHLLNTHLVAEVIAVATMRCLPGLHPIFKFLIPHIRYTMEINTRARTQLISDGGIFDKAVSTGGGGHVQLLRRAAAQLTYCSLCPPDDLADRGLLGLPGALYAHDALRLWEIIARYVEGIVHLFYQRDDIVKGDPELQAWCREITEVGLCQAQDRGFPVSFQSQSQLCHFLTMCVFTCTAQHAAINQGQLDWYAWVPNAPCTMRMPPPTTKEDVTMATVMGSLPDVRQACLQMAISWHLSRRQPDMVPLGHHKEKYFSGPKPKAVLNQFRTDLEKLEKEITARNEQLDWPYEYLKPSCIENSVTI
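Purified human 12hLO at 150 nM in 25 mM Hepes, 0.01% Triton X-100, pH 7.0, preincubated 15 min at room temperature with compound. Reaction started with 40 uM arachidonic acid, 30 min at room temperature. Hydroperoxide measured by Fe-xylenol orange, 573/405 nm absorbance ratio.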
TRPML1 inh: qHTS for Inhibitors of the Human Mucolipin Transient Receptor Potential 1 (TRPML1); hit rate 0.02% among 390,000; Mucolipin-1 (Homo sapiens), Q9GZU1; activity change, negative = inhibition, % (no concentration beside the values); TRPML1-inducible cells, Ca2+ dye fluorescence, FDSS; active compounds read low; inhibition of EC80 agonist-evoked calcium signal; in the data active = activity change below about -50%; inconclusive = between about -30% and that limit;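 note: stimulus is agonist 54-4 at its EC80 concentration; % is set by controls: 0 for no effect and ±100 for the full control effect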
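Calcium fluorescence in TRPML1-DL cells induced overnight with Tet: a 110 s read after compound pin addition, then a 110 s antagonist read after challenge with 54-4 at 4 uM final (EC80).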
GRP78 ERSR act: qHTS for Inducers of the Endoplasmic Reticulum Stress Response (ERSR) in Human Glioma: qHTS. U87-MG GRP78 promoter luciferase reporter, 16 h. Potency, µM, for inactives: at the top dose activation, actives largely listed as activators. hit rate 0.02% among 420,000. AID 602332, 2012; note: potency is the fitted concentration of half-maximal effect; series mostly up to about 76 µM; % of control where 0% means no effect; nearly all actives have a fitted effect of over 35% in size
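ERSR induction read as luciferase luminescence (Bright-Glo, 10 min at room temperature) in stably transfected human U87-MG glioma cells exposed to compounds for 16 h, using GRP78 as sensor.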
Vif-APOBEC3G blk: qHTS for Inhibitors of Vif-A3G Interactions: qHTS. DNA dC->dU-editing enzyme APOBEC-3G (Homo sapiens), Q9HC16. HeLa A3G-eYFP + Vif (tagged APOBEC3G with the HIV-1 protein that degrades it), YFP fluorescence, overnight. Potency, µM (top dose mostly 46.1 µM), for the others: at the top dose activity, negative = active, usual class: inhibitors. hit rate 0.076% among 410,000; note: potency is the fitted concentration of half-maximal effect; % is set by controls: 0 for no effect and ±100 for the full control effect; nearly all actives have a fitted effect of over 60% in size
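HeLa cells stably expressing Vif and C-terminally eYFP-tagged A3G, seeded overnight at 37 deg C, then exposed to compound by pintool overnight at 37 deg C. Rise in yellow fluorescence (Ex 488/Em 500-530, Acumen) marks blocked Vif-driven A3G degradation.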
TRPML1 agonist: qHTS for Agonists of the Human Mucolipin Transient Receptor Potential 1 (TRPML1); TRPML1-expressing cells, Ca2+ dye fluorescence, FDSS; activation, % (concentration not given with the values); hit rate 0.12% among 410,000; AID 624414, 2012; in the data active = activation above about 50%; inconclusive = mostly about 30% to 49%; note: 0% is about no effect
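In this qHTS format, compounds were pin-transferred onto Ca8-dye-loaded TRPML1-DL cells induced with Tet overnight, and intracellular Ca2+ fluorescence was recorded kinetically for 110 s after a 10 s baseline. A subsequent 4uM final 54-4 (EC80) addition followed by a second 110 s read served as the antagonist phase.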
The depositor's hits bear a star; i = inactive; ? = inconclusive; / = no result shown; ! = a repeat was not active. Unless noted, calls come from the whole dose curve; as a rule, active = well fitted curve in the direction sought with a large enough effect; inconclusive = small, poorly fitted or top-dose-only effect, or another doubt; inactive = no such curve, though single readings can be large; an effect the other way counts as inactive or inconclusive.

SMILES	Vif-A3F inh	ALOX12 inh	TRPML1 inh	GRP78 ERSR act	Vif-APOBEC3G blk	TRPML1 agonist
CC(=O)C1=C(O)C2(C)c3c(O)c(C)c(O)c(C(C)=O)c3OC2CC1=O (stereo not drawn)	-5%	32µM*	-27	-5%	0%	0
CCN1C(=NCCc2ccc([N+](=O)[O-])cc2)N[C@@H](c2ccccc2)[C@H](C(=O)OC)[C@H]1C	-7%	-22%	15	-1%	2%	0
COc1ccc2c(C(F)(F)F)cc(=S)[nH]c2c1	/	35µM*	/	/	/	/
Cc1cc2c(nc1C)sc1c(=O)n(CC(=O)N3CCOCC3)cnc12	/	7%	/	/	/	/
COc1cccc(OCCn2cc(C(C)=O)c3ccccc32)c1	-15%	25µM*	15	-3%	-3%	0
CCc1ccc(CNC(=O)c2cccn3c(=O)c4ccccc4nc23)cc1	/	-6%	/	/	/	/
COc1ccccc1CCC(=O)N1CCC2(CC1)NC(=O)N(c1cccc(F)c1)N2	/	10µM*	/	/	/	/
COc1ccc(C(=O)Nc2ccc3oc(C)nc3c2)cc1	/	20%	/	/	/	/
CCOC(=O)c1noc2nc(C)n(CC(=O)Nc3cc(C)ccc3OC)c(=O)c12	/	9%	/	/	/	/
CCCCC(CC)CNC(=S)NCc1ccc(C)cc1 (stereo not drawn)	/	32µM*	/	/	/	/
Cc1coc2c1C(=O)C(=O)c1c-2ccc2c1CCCC2(C)C	-8%	24µM*!	-5	0%	-1%	0
NC(=O)c1sc2nc3c(c(-c4ccco4)c2c1N)CCCC3	-7%	-14%	-6	-3%	4%	1
Cc1ccc(C(=O)NCc2coc(-c3cccs3)n2)c(C)c1	/	-20%	/	/	/	/
CC(=O)Nc1ccc(/C(N=Nc2ccccc2)=N/N=C(N)N)cc1	14%	40µM*	-15	0%	-10%	1
O=C1C=CC(=O)N1N(c1ccccc1)c1ccccc1	-4%	35µM*	4	-6%	-18%	1
COc1ccc(C)cc1NC(=O)C(C)N1CCOCC1 (stereo not drawn)	-4%	11µM*	-16	-2%	2%	0
Cc1cc(NS(=O)(=O)c2ccc(NC(=S)NC(=O)c3ccc(F)cc3)cc2)no1	8%	25µM*	8	-3%	-2%	1
COc1cc(C)cc2oc(=O)c(CC(=O)NCCCn3ccnc3)c(C)c12	/	8%	/	/	/	/
CN(Cc1ccccc1)C(=O)c1ccc(OCc2ccccc2)cc1	/	-30%	/	/	/	/
O=C(c1ccc(F)cc1)c1ccc(N2CCCC2)cc1	11%	32µM*	5	1%	-3%	5
COc1ccc(CN2CCN(C(C)=O)CC2)cc1OC1CCN(C(=O)c2ccc3ccccc3n2)CC1	/	28µM*	/	2%	/	/
COc1cc(C)c(S(=O)(=O)N2CCN(c3cc(N4CCCC4)nc(C)n3)CC2)cc1C	/	5%	/	/	/	/
C=CCc1cccc(CNc2nc3ccccc3n2CCN2CCOCC2)c1O	0%	20%	2	-1%	2%	1
Cc1ccc(NC2(c3nnnn3-c3ccc(C)cc3)CCCCC2)cc1	/	13%	/	/	/	/
Cc1c(Cl)cccc1N1CC(C)(C)C1=O	i	-22%	-17	-8%	-6%	52*
SMILES	Vif-A3F inh	ALOX12 inh	TRPML1 inh	GRP78 ERSR act	Vif-APOBEC3G blk	TRPML1 agonist
Cc1ccccc1-c1nccc(NCCN2CCOCC2)n1	/	40µM*	/	-1%	/	/
COc1ccc(N2CCN(C(=O)CN(c3cccc(Br)c3)S(C)(=O)=O)CC2)cc1	-3%	-11%	-1	-3%	0%	0
Cc1ccccc1C(=O)Nc1ccc2nc(N3CCN(C4CCCCC4)CC3)cc(C(=O)O)c2c1	/	6.3µM*	/	/	/	/
Cc1cc2c(N=O)c(NO)ccc2[nH]1	?	/	-19	-2%	5.6µM*	0
CC(=O)NC(NC(C)=O)c1ccccn1	/	29%	/	/	/	/
CCCC(=O)N1CCN(c2ccc(NC(=S)NC(=O)c3cccc(C)c3)cc2)CC1	-37%	16µM*	7	-6%	8%	-1
COc1ccc2nc(SCC(=O)N3CC(=O)Nc4ccccc43)c(C#N)cc2c1	22µM*	-24%	19	-3%	10µM*	6
O=C(O)c1cccc(N2C(=O)/C(=C/c3ccc(SCc4ccc(Cl)cc4)o3)SC2=S)c1	?	3.5µM*	26	-3%	-11%	4
COc1ccc(-c2cc(-c3cccs3)nc3sc(C#N)c(N)c23)cc1	11µM*	-7%	13	-3%	?	1
CC(=O)Nc1ccc(-c2csc(Nc3ccc(O)c(C(=O)O)c3)n2)cc1	/	40µM*	/	/	/	/
CCc1c(C)nc2n(c1=O)CN(Cc1cccnc1)CN2c1ccc(F)cc1	/	35%	/	/	/	/
Cc1cccc(Cn2nc(C)c(NC(=O)c3cc(-c4ccccc4)on3)c2C)c1	/	-6%	/	/	/	/
CC1CCCCN1CCCNC1CCCC1 (stereo not drawn)	/	1%	/	/	/	/
Cc1cccc(OCCCCc2c(C)n[nH]c2C)c1	-2%	?	9	-1%	1%	4
CC1CC(C)(C)Nc2ccc(OC(=O)c3ccco3)cc21 (stereo not drawn)	32µM*	-6%	8	-15%	22µM*	0
O=[N+]([O-])c1cccc(N=Nc2ccc(O)cc2O)c1	-6%	20µM*	5	-1%	0%	1
COc1ccc(/C=C2/C(=O)N(Cc3ccccc3)N=C2C)cc1	-7%	-38%	8	-7%	-8%	1
Oc1cccc(/C=N/N(Cc2ccccc2)c2ccccc2)c1	-4%	50µM*	-10	-14%	-3%	1
Cc1ccc(Cl)cc1N1CC(O)=C(c2nc3ccccc3[nH]2)C1=N	/	-4%	/	/	/	/
Cc1ccc(NC(=O)c2ccc(NCC3CCCO3)c([N+](=O)[O-])c2)cc1Cl (stereo not drawn)	11µM*	-19%	-10	-4%	-26%	0
Cc1ccc(C(=O)N2CCC3(CC2)NC(=O)N(c2ccc(F)cc2)N3)cc1	/	3.2µM*	/	/	/	/
S=c1[nH]cnc2scc(-c3ccc(Br)cc3)c12	?	-12%	-2	-7%	6%	2
COc1ccc(CCNC(=O)C2CCN(c3nc4ccc(Cl)cc4[nH]3)CC2)cc1OC	/	7%	/	/	/	/
Cc1ccc(-n2nc3cc(C)c(NC(=S)NC(=O)/C=C/c4ccco4)cc3n2)cc1	3%	45µM*	40	-2%	-5%	0
OCCCNC(=S)Nc1ccc(Nc2ccccc2)cc1	0%	?	21	-2%	4%	0
CCc1c(C(=O)N2CCCN(C)CC2)csc1C	-12%	0%	11	3%	1%	0
O=C(O)CCCN1C(=O)/C(=C/C=C/c2ccco2)SC1=S	-25%	?	-24	-15%	-5%	0
